In PubChem BioAssay (EPA / NIEHS) one finds outcome and AC50 data, which are given here for 40 compounds.

Calls of active or inactive are those of the source. Rule for the calls: active = hit-call score of the fitted dose curve at least 0.9, where 1 is the maximum; inactive = score below 0.9.

Read-out in this experiment: Interleukin 6 Receptor (IL6R), IL6R (gene 3570)
Put plainly: LTEA_HepaRG_IL6R: Life Technologies and Expression Analysis (LTEA) Assay for Interleukin 6 Receptor (IL6R) using HepaRG (AID 2283510).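 For AC50: TaqMan qRT-PCR signal normalized to ACTB GAPDH and POLR2A housekeeping genes.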 As to conditions: mRNA level, 48 h; actives raise or lower the signal. The method, then: LTEA_HepaRG is a cell based, multiplexed-readout assay that uses HepaRG, a human liver cell line, with measurements taken at 48 hours after chemical dosing on a 96-well plate.LTEA_HepaRG_IL6R is one of 102 assay component(s) measured in the LTEA HepaRG cell culture assay. It is a marker of Inflammation.Data from the assay component LTEA_HepaRG_IL6R was analyzed into 1 endpoint. This assay endpoint, LTEA_HepaRG_IL6R, was analyzed with bidirectional fitting relative to DMSO as the negative control and baseline of activity. Using a type of inducible reporter, measures of mRNA induction for gain or loss-of-signal activity can be used to understand regulation of transcription factor activity. To generalize the intended target to other relatable targets, this assay endpoint is annotated to the cytokine receptor intended target family, where the subfamily is JAK-STAT cytokine receptor.
A total of 1060 chemcials from the ToxCast library were tested in eight-point concentration-response experiments. Cell culture and cytotoxicity assays were conducted at Thermo Fisher Scientific's Custom Services facility (Madison, WI). A single lot of human HepaRG cells (Thermo Fisher Scientific, Frederick, MD) was used for the cell culture experiments. 96-well format collagen type I coated plates of human HepaRG cells were prepared using established methods. Briefly, cryopreserved HepaRG cells were thawed, plated at a density of approximately 100,000 cells/well in HepaRG Thaw, Plate, and General Purpose media (HPRG770, Thermo Fisher Scientific), and incubated for 48 hours. 0.5% DMSO was selected as vehicle control to balance the requisite need of DMSO in HepaRG cultures to maintain differentiation (for example, baseline metabolism, proportions of hepatocytes vs. cholangiocytes), while enabling further hepatic receptor pathway activation (for example, PXR and CAR) in response to chemical exposure. 48 hours after plating, the culture medium was replaced with HepaRG Serum-Free Incudtion Media. Cells were exposed to each test chemical in duplicate and maintained in CO2 incubators for another 48 hours. Chemical plates were thawed to room temperature and 200x concentrations of treatment groups were prepared. 8-point conentration-reponse curves were made with the highest exposure at 100 uM, followed by half-log dilutions, all in 0.5% DMSO. Each test plate contained variouse controls, induction positive controls (1mM phenobarbital), cytotoxicity positive controls ([…] aflatoxin B1), vehicle controls (0.5% DMSO), and total lysis controls (0.5% DMSO). Cell morphology images were taken using an Essen IncuCyte FLR automated microscope, with six 96-well plates imaged in about 24 minutes. Images were captured and exported and JPEG files. Spent culture media was transfered to black-well plates for the LDH assay, and remaining media was sorted at -80 C for later use. Cells were treated with RLT buffer and frozen until shipped for gene expression analysis. Total RNA was isolated from the cell suspension in 75 uL of Buffer RLT (Qiagen, Germantown, MD 20874) by Quintiles/Expression Analysis (Durham, NC) using a custom isolation procedure. Total RNA from each plate well was transferred to a preamplification plate. Fluidigm's 96.96 Dynamic ArrayTM (Fluidigm, Amsterdam, the Netherlands) technology was used for gene expression analyses by quantitative reverse transcription polymerase chain reaction (qRT-PCR, performed by Quintiles/Expression Analysis, Durham, NC)89. Standard TaqManTM Assays (Applied Biosystems/ThermoFisher Scientific, Foster City, CA) were used to assess the expression of 93 genes selected based on their selectivity and sensitivity to important hepatic receptors known to be modulated by environmental chemicals; importance in human hepatocyte functionality; and hepatotoxicity. […]
In the case of `CCCCCCCCCCCO`, the compound was called inactive. Consider `CCO[Si](CCCNC(N)=O)(OCC)OCC`, for which the outcome was inactive.

As a reminder, the AC50 is the concentration at which the activity in the assay is half-maximal. Turning to `c1ccc(C[n+]2cccc3ccccc32)cc1`, the AC50 was 50 µM (active). Turning to `Clc1cc(Cl)c2c(c1)N=C1CCCCCN1C2`, the call was inactive.

For the compound `COCC(C)OCC(C)OCC(C)O` (stereo not given), the compound was called inactive.

Take `CCCOC(=O)c1cc(O)c(O)c(O)c1`: the compound was classed as inactive. On the same count and under the same terms, the same measure for `CCCCCCCC[Si](OCC)(OCC)OCC`: “inactive”.

As to `CC(C)(C)c1csc(-c2cc3cc(OCc4ccccc4CC(=O)O)ccc3o2)n1`, the AC50 is 50 µM (active). Take `CN1C(=O)N(c2ccccc2Br)Cc2cnc(Nc3ccc4c(c3)OCC(CO)O4)nc21` (stereo not given): the outcome was inactive. For `Oc1ccccc1`, the call was inactive. As for `COc1ccc2cc(S(=O)(=O)N[C@H](CC(=O)N[C@H](Cc3ccc(CN4[C@H](C)CCC[C@@H]4C)cc3)C(=O)N(C)C(C)C)c3ccc4c(c3)OCO4)ccc2c1`, the AC50 is 82.5 µM (active).

As to `CCN(Cc1cccc(S(=O)(=O)O)c1)c1ccc(C(=C2C=CC(=[N+](CC)Cc3cccc(S(=O)(=O)O)c3)C=C2)c2ccccc2S(=O)(=O)[O-])cc1`, the compound was classed as inactive.

Regarding `Clc1ccccc1C(c1ccccc1)(c1ccccc1)n1ccnc1`, the half-maximal activity concentration (AC50) was 93 µM (active).

For the compound `CC[C@H](NC(=O)c1cc(F)ccc1NS(=O)(=O)c1cccc2cccnc12)c1ccccc1`, the AC50 was 38.6 µM (active). For the compound `O=C1c2ccccc2C(=O)N1CCc1noc(-c2ccc(CN3CCCCCC3)s2)n1`, the compound was classed as inactive. On the same count and under the same terms, the entry for `Oc1ccc2ccccc2c1` is “inactive”. Turning to `O=C(O)c1ccccc1C(=O)OCc1ccccc1`, the outcome was inactive.

Regarding `CCCCCCCCOC(=O)c1cc(O)c(O)c(O)c1`, the result was inactive. On the same count and under the same terms, the entry for `CCCC(=O)OCCC(C)C` is “inactive”; for `CCN(CC)C(=O)c1cc(S(=O)(=O)Cc2ccccc2)c(N2CCC(c3ccccc3)CC2)cc1N(CC)CCN(C)C` it is “inactive”; for `Cc1ccc(C(C)C)cc1` it is “inactive”.

For the compound `NC(=O)c1nc(-c2cccc(-c3cc(F)ccc3OCC(F)(F)C(F)(F)F)c2)n[nH]1`, the compound was classed as inactive.

For the compound `CCCCCCCCCCCCO`, the compound was classed as inactive.

As to `O=C(OCCCCCCOC(=O)c1ccccc1)c1ccccc1`, the call was inactive. Same read-out and setting: the entry for `O=C(O)c1ccccc1-n1cc(C(=O)O)c(=O)c2cc(Nc3c(F)cc(F)cc3Cl)c(Cl)cc21` is “inactive”; for `OCCO` it is “inactive”; for `CC(C)(C)c1cc(/C=C2\SC(N)=NC2=O)cc(C(C)(C)C)c1O` it is “inactive”. Regarding `CCCCCCCCCC(=O)O`, the compound was called inactive. For `CN1C(=O)CC[C@H]1c1cccnc1`, the compound was classed as inactive. Still for that read-out and setting: the entry for `C[C@]12CC[C@@H]3c4ccc(O)cc4CC[C@H]3[C@@H]1CC[C@H]2O` is “inactive”. For `Cc1occc1C(=O)Nc1ccc(C(=O)N2CCC(F)(F)/C(=C\C(=O)N3CCC(N4CCCCC4)CC3)c3ccccc32)cc1`, the concentration at half-maximal activity (AC50) is 27.5 µM (active). With `Cc1cn([C@H]2C[C@H](N=[N+]=[N-])[C@@H](CO)O2)c(=O)[nH]c1=O`, the compound was classed as inactive. The same measure, in the same setting: the entry for `CC(C)(O)c1ccc(CNC(=O)c2cccnc2Oc2ccc3nonc3c2)cc1` is “inactive”; for `Cc1cccc2ccccc12` it is “inactive”. Turning to `OC12N=C(c3ccccc3)SC1Cc1cc(Cl)ccc12` (stereo not given), the concentration at half-maximal activity (AC50) is 1.78 µM (active). Regarding `O=C1O[C@H]([C@@H](O)CO)C(O)=C1O`, the compound was called inactive.

Consider `CCOC(=O)O[C@H](C)OC(=O)c1ccc2c(c1)cc(C(=O)NC1CCN(C(C)C)CC1)n2Cc1cc(-c2ccc(Cl)s2)on1`, for which the call was inactive. For `O=c1[nH]sc2ccccc12`, the call was inactive. On to `CN(C[C@@H](CC[N+]12CCC(C3CCCCC3)(CC1)CC2)c1ccc(Cl)c(Cl)c1)C(=O)c1cc(C(F)(F)F)cc(C(F)(F)F)c1`, for which the AC50 was 78 µM (active). `Cc1cc(F)ccc1-c1cc(N2CC[C@@H](O)[C@H]2CO)ncc1N(C)C(=O)C(C)(C)c1cc(C(F)(F)F)cc(C(F)(F)F)c1`: the outcome was inactive.
